Compound activity: PubChem, National Center for Advancing Translational Sciences (NCATS)
This is a sample that favours compounds with a hit; in the whole collection about 1.7% have one here.
PTHR1 agonist: qHTS for PTHR1 Agonists: Primary Screen. Parathyroid hormone/parathyroid hormone-related peptide receptor (Homo sapiens), Q03431. HEK293 GP2 PTHR1 cells, GloSensor cAMP luminescence, 1 h. Potency, µM (series often up to 115 µM), actives largely listed as activators. 410,000 tested, 0.075% active; further: nearly all actives have a fitted effect of over 55% in size
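HEK-293-derived GP2 cells expressing PTHR1 and a GloSensor cAMP reporter, 3,000/well, plated overnight, given luciferin plus IBMX (each 0.5 mM as added) for 1 h at 37 °C, then compound for 1 h at 37 °C. Luminescence was read after 15 min at room temperature.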
Pin1 inhibitor: qHTS Assay to Find Inhibitors of Pin1; 390,000 tested, 0.009% active; Potency, µM (top dose mostly 115 µM), usual class: inhibitors; Pin1 FP peptide displacement, HiFluor488, 10 min; AID 504891, 2011; Peptidyl-prolyl cis-trans isomerase NIMA-interacting 1 (Homo sapiens), Q13526; active means well fitted inhibition curve with a large enough effect in the polarisation, with a control signal flat, not every such curve was filed as active; inconclusive means small, poorly fitted or top-dose-only effect, or effect the other way, or a change in a side signal; inactive means no such curve, though single readings can be large or run the other way; the % refers to the polarisation
GLP1R inv ag: qHTS of GLP-1 Receptor Inverse Agonists (Inhibition Mode). Glucagon-like peptide 1 receptor (Homo sapiens), P43220. HEK293 GLP-1R CRE-luciferase, luminescence, 24 h; GLP-1R form is constitutively active. Potency, µM (doses to about 38.3 µM), usual class: inhibitors. 410,000 tested, 1.6% active. AID 624417, 2012; further: nearly all actives have a fitted effect of over 55% in size
Target sequence (P43220 whole entry, looked up): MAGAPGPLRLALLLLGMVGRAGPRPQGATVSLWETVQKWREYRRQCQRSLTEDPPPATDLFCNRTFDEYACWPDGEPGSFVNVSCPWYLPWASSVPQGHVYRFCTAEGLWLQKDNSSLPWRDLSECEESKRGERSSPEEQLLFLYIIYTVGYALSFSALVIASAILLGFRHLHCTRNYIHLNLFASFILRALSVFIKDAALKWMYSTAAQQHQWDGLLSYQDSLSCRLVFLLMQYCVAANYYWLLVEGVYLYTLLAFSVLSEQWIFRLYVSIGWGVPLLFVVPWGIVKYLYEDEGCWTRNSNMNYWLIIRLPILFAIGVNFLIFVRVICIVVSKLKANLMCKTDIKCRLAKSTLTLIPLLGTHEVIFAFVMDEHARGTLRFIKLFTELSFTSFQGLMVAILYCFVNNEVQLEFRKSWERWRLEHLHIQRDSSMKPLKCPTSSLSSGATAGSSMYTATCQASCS
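Inverse agonists were sought by their lowering of basal cAMP reporter luciferase output in HEK293 cells stably carrying constitutively active human GLP-1R, after 24 h compound treatment.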
GLP-1R agonist: qHTS of GLP-1 Receptor Agonists; Glucagon-like peptide 1 receptor (Homo sapiens), P43220; HEK293 GLP-1R CRE-luciferase, luminescence, 4-6 h; cells express a hypersensitive GLP-1R form; Potency, µM (doses to about 45.6 µM), most hits filed as activators; 380,000 tested, 0.007% active; AID 624172, 2012
miR-21 reporter: qHTS Assay for Modulators of miRNAs and/orActivators of miR-21 | Potency, µM (doses to about 38.3 µM), actives largely listed as activators | HeLa miR-21 FLuc reporter, luciferase, 48 h | 340,000 tested, under 10 active;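 further: miR-21 action dims this reporter so a rising signal means less miR-21 action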
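HeLa cells endogenously expressing miR-21, stably carrying CMV-driven firefly luciferase with a downstream miR-21 binding site, 2000 cells/well. Titrations up to approximately 40 uM, 48 hours; luciferase luminescence read.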
HEK293 tox: qHTS of GLP-1 Receptor Inverse Agonists: Cytotox Screen; Potency, µM (highest dose often 38.3 µM), hits mostly inhibitors; 410,000 tested, 0.13% active; HEK293 cAMP-luciferase reporter cells, luminescence, 24 h; AID 624418, 2012;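 further: loss of luciferase light is scored as toxicity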
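Quantitative HTS format, 1536 wells, 200 cells/uL seeded. Compounds: 23 nL, 24 h, 37 °C. Detection: luciferase reagent, luminescence at 12 min RT; decreased signal taken as cytotoxic.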
Each line names hits and unclear results; the compound was inactive in the other large screens. Unless noted, the call rests on the fitted dose curve; in most records, active means well fitted curve in the direction sought with a large enough effect; inconclusive means small, poorly fitted or top-dose-only effect, or another doubt; inactive means no such curve, though single readings can be large; an effect the other way counts as inactive or inconclusive.

CCOc1ccc(NC(=O)CNc2cccc(S(=O)(=O)N3CCCCCC3)c2)cc1OCC	GLP1R inv ag 10µM (no result: miR-21 reporter)
Cc1cc(N2CCOCC2)nc2ccc(NC(=O)CCC(=O)N3CCN(c4cccc(C(F)(F)F)c4)CC3)cc12	GLP1R inv ag 10µM
COc1ccc(Cl)cc1NC(=O)CN(C(=O)c1ccco1)C1CCCCC1	GLP1R inv ag 10µM
COc1ccc2c(CNCCc3ccccc3)c(C(=O)O)n(Cc3cccc(F)c3)c2c1	none (no result: GLP-1R agonist)
O=C(Nc1cc(S(=O)(=O)N2CCCCC2)ccc1N1CCOCC1)c1ccc(C(F)(F)F)cc1	GLP1R inv ag inconclusive (no result: miR-21 reporter)
Cc1ccc(C(=O)C(C)OC(=O)C2CCN(c3ccc(C(F)(F)F)cn3)CC2)cc1 (stereo not given)	GLP1R inv ag 10µM (no result: miR-21 reporter)
COc1cc(-c2ccc3ncnc(NCC4CCCO4)c3c2)cc(OC)c1OC (stereo not given)	none (no result: PTHR1 agonist, GLP1R inv ag, GLP-1R agonist, miR-21 reporter, HEK293 tox)
Cc1ccc(C)c(NC(=S)c2ccccn2)c1	GLP1R inv ag inconclusive, HEK293 tox inconclusive
Cc1cc(/C=N/Nc2ncnc(N)c2[N+](=O)[O-])c(C)n1-c1ccccc1	GLP1R inv ag 2.24µM, HEK293 tox inconclusive
CCCCCCCc1nn2c(=O)cc(O)nc2s1	none
N=c1c2c(ncn1Cc1ccco1)Oc1c(ccc3ccccc13)C2c1ccccc1 (stereo not given)	GLP1R inv ag 3.98µM, HEK293 tox inconclusive
OCC1(Cc2ccccc2)CCCN(Cc2cn[nH]c2-c2ccccc2)C1 (stereo not given)	PTHR1 agonist inconclusive, GLP1R inv ag inconclusive
O=C(NCC1CCCO1)C(c1cccs1)N(C(=O)c1ccc(-c2ccccc2)[nH]1)C1CCCC1 (stereo not given)	GLP1R inv ag 10µM
COc1ccc(Br)cc1CNC(=O)CCCc1cn(C)c2ccccc12	GLP1R inv ag 22µM
NC(=O)C1CCN(c2nc(-c3ccc(OCc4ccccc4)cc3)cs2)CC1	none (no result: PTHR1 agonist, GLP1R inv ag, GLP-1R agonist, miR-21 reporter, HEK293 tox)
CN(C)CCOCCOc1ccc(Cl)cc1C(C)(C)C	PTHR1 agonist inconclusive, GLP1R inv ag 5.6µM, HEK293 tox inconclusive
CCOC(=O)CC(=O)CSc1nc2cc(C)ccc2cc1C	Pin1 inhibitor inconclusive, GLP1R inv ag 10µM
CC(C)(C)c1cc(Cl)ccc1OCCn1ccnc1	Pin1 inhibitor inconclusive, GLP1R inv ag inconclusive
CCOc1ccc(NC(=S)N(CCc2c(C)[nH]c3ccccc23)Cc2cccnc2)cc1	GLP1R inv ag 10µM
O=C(CC1SC(=Nc2ccccc2)N(CCc2ccccn2)C1=O)Nc1ccc(F)cc1 (stereo not given)	GLP1R inv ag inconclusive
Cc1ccc(NC(=S)N(CCC(C)C)C(C)c2ccncc2)c(Cl)c1 (stereo not given)	GLP1R inv ag 10µM
Cc1cc2nc(C3CCN(CC4COc5ccccc5O4)CC3)[nH]c2cc1C (stereo not given)	Pin1 inhibitor inconclusive, GLP1R inv ag 10µM
Cc1cc2c(s1)c1cnn(Cc3c(F)ccc(F)c3Cl)c(=O)c1n2C	none (no result: PTHR1 agonist, GLP1R inv ag, GLP-1R agonist, miR-21 reporter, HEK293 tox)
CC(C)=CCC[C@H](C)C[C@@H]1Cc2[nH][nH]c(=O)c2[C@@H](c2ccc(F)cc2)O1	GLP1R inv ag 5.62µM (no result: Pin1 inhibitor, miR-21 reporter)
O=C1CC(=C(c2ccccc2)c2ccccc2)C(=O)N1CCCCN1CCN(c2ccccc2)CC1	GLP1R inv ag 1.3µM, HEK293 tox inconclusive
O=C(CCCN1C(=O)/C(=C\c2ccccc2)SC1=S)Nc1ccc(O)cc1	GLP1R inv ag inconclusive, miR-21 reporter inconclusive, HEK293 tox 10µM
O=C(Cc1ccccc1)Nc1cccc(NC(=O)c2cccs2)c1	GLP1R inv ag 12.6µM
C1CCCCCC(NCCN2CCNCC2)CCCCC1	GLP1R inv ag 6.31µM, HEK293 tox 11.2µM
